Reference: PubChem BioAssay (NCI)
The panel holds about 79,000 compounds, 15% with a hit somewhere; the sample as a whole holds those more often. Activity calls are given as the source filed them. No stated cut-off is given here; in the data, active means growth inhibition above about 70%; inactive means the rest.

Key:
[1] = NCI Yeast Anticancer Drug Screen. Data for the rad52 strain (AID 147);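 further: 0% = growth of vehicle-treated control cultures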; conditions: S. cerevisiae rad52 mutant growth inhibition, stronger effect = higher value
In short: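 Screen used a yeast mutant impaired in DNA repair. After compound exposure, growth was measured. Values reflect inhibition compared with vehicle-treated cells.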

[2] = NCI Yeast Anticancer Drug Screen. Data for the wt1 strain (AID 149);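 further: 0% = growth of vehicle-treated wt1 cultures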; conditions: S. cerevisiae wt1 strain (SPY 50644) growth inhibition, stronger effect = higher value
In short: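 Vehicle-normalised growth inhibition; strain wt1; compound exposure.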

[3] = NCI Yeast Anticancer Drug Screen. Data for the rad50EPP+ strain (AID 151);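 further: 0% = growth of vehicle-treated control cultures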; conditions: S. cerevisiae rad50 mutant strain, stronger effect = higher value
In short: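 Exposing the rad50EPP+ strain to each compound, growth was compared with vehicle-only cultures to give inhibition.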

[4] = NCI Yeast Anticancer Drug Screen. Data for the mgt1 strain (AID 153); conditions: S. cerevisiae mgt1 mutant growth inhibition, stronger effect = higher value
In short: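 Genetically defined yeast (mgt1) treated with compound; inhibition of growth expressed against vehicle-treated controls.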

[5] = NCI Yeast Anticancer Drug Screen. Data for the rad50 strain (AID 155);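 further: 0% = growth of vehicle-only cultures of the same strain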; conditions: S. cerevisiae rad50 strain growth inhibition, stronger effect = higher value
In short: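 A DNA repair-deficient yeast mutant serves as the test organism; compound-induced growth inhibition is calculated against vehicle-treated cells.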

[6] = NCI Yeast Anticancer Drug Screen. Data for the mec2-1 strain (AID 157); conditions: S. cerevisiae mec2-1 strain, stronger effect = higher value
In short: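 Readout is yeast growth inhibition, normalised to vehicle-treated controls, in the mec2-1 strain exposed to compound.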

[7] = NCI Yeast Anticancer Drug Screen. Data for the rad14 strain (AID 159);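 further: 0% = growth of vehicle-treated control cultures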; conditions: S. cerevisiae rad14 strain growth inhibition, stronger effect = higher value
In short: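 Vehicle-treated cultures served as the baseline for growth inhibition of a DNA repair-mutant yeast strain exposed to each compound.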

[8] = NCI Yeast Anticancer Drug Screen. Data for the sgs1 mgt1 strain (AID 161);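 further: 0% = growth of cultures given vehicle only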; conditions: S. cerevisiae sgs1 mgt1 strain, stronger effect = higher value
In short: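 Percent growth inhibition was derived by comparing compound-exposed mutant yeast with vehicle-exposed cultures. The strain carries alterations in DNA damage repair.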

[9] = NCI Yeast Anticancer Drug Screen. Data for the CLN2oe strain (AID 163);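 further: 0% = growth of vehicle-only control cultures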; conditions: S. cerevisiae CLN2oe strain, stronger effect = higher value
In short: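 Values reflect how much compound exposure reduced yeast growth, referenced to vehicle-exposed cells. Assay organism is a strain with a defined genetic change affecting cell-cycle control.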

[10] = NCI Yeast Anticancer Drug Screen. Data for the cln2 rad14 strain (AID 165);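 further: 0% = growth equal to vehicle treated cultures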; conditions: S. cerevisiae cln2 rad14 strain, stronger effect = higher value
In short: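 Relative to vehicle controls, growth inhibition of compound-treated cln2 rad14 yeast was recorded.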

[11] = NCI Yeast Anticancer Drug Screen. Data for the bub3 strain (AID 167); conditions: S. cerevisiae bub3 mutant strain, stronger effect = higher value
In short: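 Inhibition values come from growth of compound-treated mutant yeast normalised to vehicle-treated controls.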

[12] = NCI Yeast Anticancer Drug Screen. Data for the wt2 strain (AID 169);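 further: 0% = growth of vehicle-treated yeast cultures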; conditions: S. cerevisiae wt2 strain growth inhibition, stronger effect = higher value
In short: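 Values express reduction in yeast growth under compound treatment, referenced to vehicle-treated cells.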

[13] = NCI Yeast Anticancer Drug Screen. Data for the mlh1 strain (AID 171);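 further: 0% = growth of vehicle-treated control cultures of the same strain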; conditions: S. cerevisiae mlh1 strain growth inhibition, stronger effect = higher value
In short: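 Steps: expose the defined-mutant yeast strain to compound; expose a parallel culture to vehicle; measure growth; express compound effect as inhibition relative to the vehicle culture.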

[14] = NCI Yeast Anticancer Drug Screen. Data for the sgs1 strain (AID 173);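 further: 0% = growth of vehicle-only control cultures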; conditions: S. cerevisiae sgs1 mutant, stronger effect = higher value
In short: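 Treat defined-mutant yeast with compound; measure growth; calculate inhibition relative to vehicle-treated cells.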

[15] = NCI Yeast Anticancer Drug Screen. Data for the mlh1 rad18 strain (AID 175); conditions: S. cerevisiae mlh1 rad18 strain growth inhibition, stronger effect = higher value
In short: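 Test agents were incubated with a yeast strain of defined genotype (DNA damage repair defect). Inhibition of growth was derived by comparison with vehicle-exposed cultures.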

[16] = NCI Yeast Anticancer Drug Screen. Data for the rad18 strain (AID 177); conditions: S. cerevisiae rad18 mutant growth inhibition, stronger effect = higher value
In short: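 A genetically defined yeast mutant impaired in DNA damage repair was treated with test compounds, then its growth was measured against cultures receiving vehicle alone.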

[17] = at 5.0 µM (retest, dose inferred, filed as 0.5)
[18] = at 50.0 µM (retest, dose inferred, filed as 5.0)

Measured: growth inhibition

Fc1ccc(NC(=S)SCc2ccc(Cl)c(Cl)c2)cc1F
inactive: [1]; at 1.2 µM -6% | [1]; at 3.7 µM -8% | [1]; at 11.0 µM 17% | [2]; at 1.2 µM -4% | [2]; at 3.7 µM 12% | [2]; at 11.0 µM 33% | [3]; at 1.2 µM -2% | [3]; at 3.7 µM 25% | [3]; at 11.0 µM 60% | [4]; at 1.2 µM -3% | [4]; at 3.7 µM -4% | [4]; at 11.0 µM 0% | [5]; at 1.2 µM -15% | [5]; at 3.7 µM -9% | [5]; [17] 66% | [5]; at 11.0 µM 45% | [5]; at 33.0 µM -12% | [6]; at 1.2 µM -4% | [6]; at 3.7 µM -4% | [6]; [17] 18% | [6]; at 11.0 µM -4% | [6]; at 33.0 µM 60% | [7]; at 1.2 µM 3% | [7]; at 3.7 µM 5% | [7]; at 11.0 µM 24% | [8]; [17] 25% | [9]; at 1.2 µM -7% | [9]; at 3.7 µM -10% | [9]; at 11.0 µM -11% | [10]; [17] -2% | [11]; at 1.2 µM -2% | [11]; at 3.7 µM -4% | [11]; [17] 1% | [11]; at 11.0 µM 21% | [12]; at 1.2 µM 10% | [12]; at 3.7 µM 13% | [12]; at 11.0 µM 64% | [13]; at 1.2 µM -13% | [13]; at 3.7 µM -7% | [13]; at 11.0 µM 27% | [14]; at 1.2 µM -5% | [14]; at 3.7 µM -1% | [14]; at 11.0 µM 44% | [15]; [17] 33% | [16]; at 1.2 µM -9% | [16]; at 3.7 µM -6% | [16]; at 11.0 µM 30%
active: [1]; at 33.0 µM 89% | [1]; at 100.0 µM 98% | [2]; at 33.0 µM 99% | [2]; at 100.0 µM 98% | [3]; at 33.0 µM 98% | [3]; at 100.0 µM 98% | [4]; at 33.0 µM 97% | [4]; at 100.0 µM 98% | [5]; [18] 98% | [5]; at 50.0 µM 90.3% | [5]; at 100.0 µM 97% | [6]; [18] 98% | [6]; at 50.0 µM 93.2% | [6]; at 100.0 µM 99% | [7]; at 33.0 µM 99% | [7]; at 100.0 µM 98% | [8]; [18] 98% | [8]; at 50.0 µM 90% | [9]; at 33.0 µM 80% | [9]; at 100.0 µM 97% | [10]; [18] 97% | [10]; at 50.0 µM 90.5% | [11]; at 33.0 µM 98% | [11]; [18] 97% | [11]; at 50.0 µM 90.8% | [11]; at 100.0 µM 98% | [12]; at 33.0 µM 99% | [12]; at 100.0 µM 99% | [13]; at 33.0 µM 99% | [13]; at 100.0 µM 98% | [14]; at 33.0 µM 99% | [14]; at 100.0 µM 97% | [15]; [18] 97% | [15]; at 50.0 µM 90.6% | [16]; at 33.0 µM 98% | [16]; at 100.0 µM 98%

O=C1c2ccccc2C(=O)c2cc(CBr)ccc21
active: [1]; at 33.0 µM 79% | [1]; at 100.0 µM 91% | [3]; at 11.0 µM 73% | [3]; at 33.0 µM 94% | [3]; at 100.0 µM 95% | [5]; at 33.0 µM 82% | [5]; [18] 90% | [5]; at 50.0 µM 99.2% | [5]; at 100.0 µM 92% | [6]; [18] 77% | [6]; at 50.0 µM 90% | [6]; at 100.0 µM 71% | [7]; at 100.0 µM 89% | [8]; [18] 89% | [8]; at 50.0 µM 99.2% | [10]; [18] 76% | [11]; [18] 79% | [11]; at 50.0 µM 86.2%
inactive: [1]; at 1.2 µM 5% | [1]; at 3.7 µM 16% | [1]; at 11.0 µM 21% | [2]; at 1.2 µM 0% | [2]; at 3.7 µM 0% | [2]; at 11.0 µM -1% | [2]; at 33.0 µM 18% | [2]; at 100.0 µM 53% | [3]; at 1.2 µM 27% | [3]; at 3.7 µM 56% | [4]; at 1.2 µM 0% | [4]; at 3.7 µM 2% | [4]; at 11.0 µM 4% | [4]; at 33.0 µM 21% | [4]; at 100.0 µM 68% | [5]; at 1.2 µM 2% | [5]; at 3.7 µM 14% | [5]; [17] 48% | [5]; at 11.0 µM 29% | [6]; at 1.2 µM 1% | [6]; at 3.7 µM 2% | [6]; [17] 32% | [6]; at 11.0 µM 5% | [6]; at 33.0 µM 32% | [7]; at 1.2 µM -2% | [7]; at 3.7 µM 6% | [7]; at 11.0 µM 12% | [7]; at 33.0 µM 53% | [8]; [17] 54% | [9]; at 1.2 µM 1% | [9]; at 3.7 µM 5% | [9]; at 11.0 µM 8% | [9]; at 33.0 µM 28% | [9]; at 100.0 µM 61% | [10]; [17] 33% | [10]; at 50.0 µM 57.5% | [11]; at 1.2 µM 1% | [11]; at 3.7 µM 0% | [11]; [17] 30% | [11]; at 11.0 µM 1% | [11]; at 33.0 µM 26% | [11]; at 100.0 µM 54%
